Inconclusive results are not listed. The source made the active and inactive calls. Calls come from the whole dose curve; as a rule, active = well fitted inhibition curve with a large enough effect; inconclusive = small, poorly fitted or top-dose-only effect; inactive = flat fitted curve, though single readings scatter.

Among the data in PubChem BioAssay (NCATS) are Potency values, retold here.

Common to all, as to test: qHTS profiling for inhibitors of Plasmodium falciparum proliferation (AID 504749); note: nearly all actives have a fitted effect of over 60% in size
Holding throughout (conditions): P. falciparum in erythrocytes, SYBR Green DNA, 72 h; series mostly up to 28.7 µM
In general terms: qHTS replaces the single test concentration by a dilution series.

One test deals with DFO2036. Put shortly:
(§1)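 SYBR Green fluorescence of parasite DNA, read after lysis and overnight dark incubation, measured growth over 72 h in erythrocyte culture at 0.3% parasitemia and 2.5% hematocrit. Data normalised to DMSO and 0.29 uM artemisinin, with plate-drift correction.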

In another test the test system is DIV14. The gist of the method:
as §1

The test system of a further test is DIV17. The gist of the method: as §1
A further test has as its system DIV30. The gist of the method: as §1
In another test the test system is Dd2. Put shortly: as §1
A further test deals with ECU. The gist of the method: as §1
The next test deals with FAB9. Put shortly: as §1
Another test has as its system GB4. The gist of the method: as §1
The test system of another test is HB3. Put shortly: as §1
Another test has as its system ICS. The gist of the method: as §1
The next test has as its system JCK. The gist of the method: as §1
The subject of another test is N140. Put shortly:
as §1

For another test, the system named is P93_24. The gist of the method:
as §1

The subject of a further test is P94_40. Put shortly:
as §1

For a further test, the system named is PAD. Put shortly:
as §1

A further test has as its system PC15. The gist of the method:
as §1

A further test concerns PC26. Put shortly:
as §1

The test system of another test is PC49. Put shortly: as §1
In a further test the test system is SC27B. The gist of the method: as §1
Another test concerns TAB109. Put shortly:
as §1
Potency is the fitted concentration of half-maximal effect.

On to `C[Se]CCC(N)C(=O)O` (stereo not given), for which the Potency result with DFO2036, with DIV14, in the test on DIV17, in the test on DIV30, in the test on Dd2 and with ECU was “inactive” throughout. In addition, the Potency result in the test with FAB9, with GB4, with HB3, with ICS, in the test with JCK and in the test on N140 was “inactive” each time. The Potency entry in the test with P93_24, with P94_40, in the test on PAD, in the test on PC15, in the test with PC26 and in the test with PC49 was “inactive” each time. Further, the Potency entry in the test with SC27B and in the test with TAB109 was “inactive” in each case.

Regarding `Cc1cccc(C)c1OCC(=O)N[C@@H](Cc1ccccc1)[C@@H](O)C[C@H](Cc1ccccc1)NC(=O)[C@H](C(C)C)N1CCCNC1=O`, the Potency with DFO2036 is 3.98 µM (active); with DIV14, 1.9 µM (active); in the test with DIV17 it was 1.9 µM (active); in the test on DIV30, 1.9 µM (active); in the test on Dd2, 10 µM (active); in the test on ECU it was 1 µM (active). The Potency in the test on FAB9 is 11.2 µM (active); with GB4, 3.79 µM (active); in the test on HB3 it was 7.94 µM (active); in the test with ICS it was 0.891 µM (active); in the test with JCK, 7.94 µM (active); in the test with N140 it was 0.708 µM (active). For the same molecule, the Potency in the test with P93_24 was 1.12 µM (active); in the test on P94_40, 2.51 µM (active); in the test on PAD, 0.891 µM (active); in the test on PC15 it was 3.98 µM (active); with PC26, 1.9 µM (active); with PC49 it was 2 µM (active). Moreover, the values for the Potency in the test with SC27B and in the test on TAB109 were 1.12 µM (active) and 2.82 µM (active), respectively.

With `CN1C(C(=O)Nc2ccccn2)=C(O)c2sccc2S1(=O)=O`, the Potency result with DFO2036, in the test with DIV14, in the test with DIV17, in the test on DIV30, in the test on Dd2 and in the test on ECU was “inactive” throughout. Further, the Potency entry with FAB9, in the test with GB4, in the test on HB3, in the test with ICS, in the test on JCK and in the test with N140 was “inactive” each time. The Potency entry with P93_24, in the test with P94_40, in the test with PAD, in the test on PC15, in the test on PC26 and in the test with PC49 was “inactive” each time. For the same molecule, the Potency result with SC27B and in the test with TAB109 was “inactive” each time.

As to `C=CCc1cc(OC)c(O)c(C(=O)NCCO)c1`, the Potency entry with DFO2036, with DIV14, in the test on DIV17, in the test with DIV30, in the test with Dd2 and in the test on ECU was “inactive” each time. Moreover, the Potency entry in the test on FAB9, with GB4, with HB3, with ICS, in the test on JCK and in the test on N140 was “inactive” in each case. In addition, the Potency result in the test with P93_24, with P94_40, in the test on PAD, in the test on PC15, in the test with PC26 and with PC49 was “inactive” in each case. The Potency entry in the test with SC27B and in the test on TAB109 was “inactive” throughout.

For the molecule `Clc1ccc(C(Cn2ccnc2)OCc2ccsc2Cl)c(Cl)c1` (stereo not given), the Potency is 3.16 µM (active) with DFO2036; 1.9 µM (active) in the test on DIV14; 1.69 µM (active) with DIV17; 4.78 µM (active) in the test on DIV30; 3.16 µM (active) in the test with Dd2; 1.41 µM (active) in the test on ECU. The Potency in the test with GB4 was 1.69 µM (active); in the test on HB3, 3.16 µM (active); with ICS, 1 µM (active); in the test with JCK, 5.01 µM (active); with N140, 2.82 µM (active); in the test on P93_24 it was 2.24 µM (active). For the same molecule, the Potency was 4.47 µM (active) in the test with P94_40; 1 µM (active) in the test on PAD; 4.47 µM (active) in the test with PC15; 3.38 µM (active) in the test on PC26; 4.47 µM (active) in the test with PC49; 2 µM (active) with SC27B. Moreover, the Potency in the test on TAB109 was 5.01 µM (active).

For the molecule `O=C(O)CCNC(=O)c1ccc(N=Nc2ccc(O)c(C(=O)O)c2)cc1`, the Potency result with DFO2036, in the test on DIV14, in the test on DIV17, with DIV30, in the test with ECU and with FAB9 was “inactive” each time. Besides, the Potency entry in the test with GB4, in the test with ICS, in the test with JCK, with N140, in the test on P93_24 and with P94_40 was “inactive” each time. The Potency entry in the test with PAD, with PC15, with PC26, with PC49, with SC27B and in the test with TAB109 was “inactive” in each case.

For `CCCCc1ccc2nc(NC(=O)OC)[nH]c2c1`, the Potency result in the test with DFO2036, in the test with DIV14, with DIV17, in the test with DIV30, in the test with Dd2 and with ECU was “inactive” in each case. Further, the Potency entry in the test with FAB9, in the test on GB4, in the test on HB3, with ICS, in the test on JCK and in the test on N140 was “inactive” throughout. The Potency entry in the test on P93_24, with P94_40, in the test on PAD, with PC15, in the test on PC26 and in the test on PC49 was “inactive” throughout. For the same molecule, the Potency result in the test with SC27B and in the test on TAB109 was “inactive” each time.

`Oc1ccc(OCc2ccccc2)cc1`: the Potency entry in the test with DFO2036, in the test with DIV14, in the test on DIV17, in the test on DIV30, in the test with Dd2 and with ECU was “inactive” throughout. Besides, the Potency result in the test on FAB9, in the test with GB4, with HB3, in the test with JCK, in the test with N140 and with P93_24 was “inactive” throughout. Besides, the Potency entry with P94_40, in the test on PAD, in the test with PC15, with PC26, in the test on PC49 and in the test with SC27B was “inactive” in each case. The Potency entry with TAB109 is “inactive”.

For `CCOC(=O)c1c(C)n(C)c2ccc(O)cc12`, the Potency result in the test on DFO2036, with DIV14, with DIV17, with DIV30, in the test with Dd2 and in the test on ECU was “inactive” each time. The Potency entry in the test on FAB9, with GB4, in the test on HB3, in the test on ICS, in the test on JCK and in the test on P93_24 was “inactive” in each case. Besides, the Potency result in the test on P94_40, with PAD, in the test with PC15, in the test with PC26, with PC49 and in the test with SC27B was “inactive” throughout. For the same molecule, in the test with TAB109, the Potency result was “inactive”.

As for `CN(C)c1ccc2nc3ccc(=[N+](C)C)cc-3sc2c1`, the Potency is 0.0708 µM (active) in the test with DFO2036; 0.0269 µM (active) in the test with DIV14; 0.019 µM (active) in the test with DIV17; 0.0675 µM (active) in the test on DIV30; 0.0398 µM (active) with Dd2; 0.0251 µM (active) in the test on ECU. The Potency was 0.0316 µM (active) in the test on FAB9; 0.0301 µM (active) in the test with GB4; 0.0224 µM (active) with HB3; 0.0071 µM (active) in the test on ICS; 0.0562 µM (active) in the test with N140; 0.0316 µM (active) in the test with P93_24. Moreover, the Potency is 0.0447 µM (active) with P94_40; 0.0316 µM (active) with PAD; 0.0675 µM (active) in the test on PC26; 0.0631 µM (active) with SC27B; 0.0501 µM (active) with TAB109. Besides, the Potency result with PC49 was “inactive”.

As to `CCCOc1ccc2nc(NC(=O)OC)[nH]c2c1`, the Potency entry in the test with DFO2036, in the test on DIV14, with DIV17, in the test on DIV30, in the test on Dd2 and with ECU was “inactive” in each case. Besides, the Potency result with FAB9, in the test on GB4, in the test with HB3, in the test on ICS, with JCK and with N140 was “inactive” throughout. In addition, the Potency result in the test with P93_24, with P94_40, with PAD, in the test on PC15, with PC26 and in the test on PC49 was “inactive” each time. Further, the Potency entry in the test with SC27B and in the test with TAB109 was “inactive” throughout.

As for `O=C1c2ccccc2-c2n[nH]c3cccc1c23`, the Potency result with DFO2036, with DIV14, in the test on DIV17, with DIV30, in the test on Dd2 and in the test on ECU was “inactive” in each case. The Potency entry in the test on FAB9, in the test with HB3, in the test with JCK, with N140, in the test on P93_24 and in the test on P94_40 was “inactive” throughout. In addition, the Potency result in the test with PAD, in the test with PC15, in the test on PC49, in the test with SC27B and with TAB109 was “inactive” each time.
